The nature of assay [1]: Quantitative High-Throughput drug screen in 47 multiple myeloma cell lines against the NCATS MIPE library collection: L363_DSMZ cell viability assay (AID 1918984). Note: nearly all actives have a fitted effect of over 40% in size. The conditions noted are these: L363 myeloma viability, CellTiter-Glo ATP luminescence, 48 h; viability (% of control): at 45.8 µM (top of the series). In short, it runs like this:
(§1)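 Inhibition of viability over 48 h was scored by ATP content (CellTiter-Glo) in 500-cell wells. Zero and full viability were defined by media-only and DMSO-only wells.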

Assay [2] is described as follows: Quantitative High-Throughput drug screen in 47 multiple myeloma cell lines against the NCATS MIPE library collection: KMS34_JCRB cell viability assay (AID 1918985). Note: nearly all actives have a fitted effect of over 40% in size. In short, it runs like this:
as §1

A short description of assay [3]: Quantitative High-Throughput drug screen in 47 multiple myeloma cell lines against the NCATS MIPE library collection: OCIMY7_PLB cell viability assay (AID 1918987). Note: nearly all actives have a fitted effect of over 65% in size. The note with it: OCI-MY7 myeloma viability, CellTiter-Glo ATP, 48 h; viability (% of DMSO): at 45.8 µM (top of the series). In short, it runs like this: as §1
Assay [4] is described as follows: Quantitative High-Throughput drug screen in 47 multiple myeloma cell lines against the NCATS MIPE library collection: OPM1_PLB cell viability assay (AID 1918989).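 For viability (% of control): 100% = DMSO-only wells and 0% = media-only wells.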 Note: nearly all actives have a fitted effect of over 40% in size. In short, it runs like this: as §1
The nature of assay [5]: Quantitative High-Throughput drug screen in 47 multiple myeloma cell lines against the NCATS MIPE library collection: SKMM1_PLB cell viability assay (AID 1919863). Note: nearly all actives have a fitted effect of over 35% in size. The note with it: SKMM1 myeloma viability, CellTiter-Glo ATP, 48 h; viability: stronger effect = lower value. The procedure, abridged: as §1
Assay [6] is described as follows: Quantitative High-Throughput drug screen in 47 multiple myeloma cell lines against the NCATS MIPE library collection: U266_ATCC cell viability assay (AID 1919864).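 For viability (% of DMSO control): 0% = media-only wells without cells and 100% = DMSO-only wells.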 Note: nearly all actives have a fitted effect of over 35% in size. The procedure, abridged:
as §1

The nature of assay [7]: Quantitative High-Throughput drug screen in 47 multiple myeloma cell lines against the NCATS MIPE library collection: UTMC2_PLB cell viability assay (AID 1919868).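 For viability (% of DMSO control): 100% = DMSO-only wells and 0% = media-only wells without cells.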 Note: nearly all actives have a fitted effect of over 55% in size. The note with it: CellTiter-Glo ATP luminescence, 48 h; viability (% of DMSO control): at 45.8 µM (top of the series). The procedure, abridged:
as §1

Assay [8] can be described thus: Quantitative High-Throughput drug screen in 47 multiple myeloma cell lines against the NCATS MIPE library collection: PE2_PLB cell viability assay (AID 1919869).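 For viability (% of control): 100% = DMSO-only wells and 0% = cell-free media-only wells.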 Note: nearly all actives have a fitted effect of over 35% in size. The procedure, abridged:
as §1

Assay [9] in a line: Quantitative High-Throughput drug screen in 47 multiple myeloma cell lines against the NCATS MIPE library collection: OPM2_DSMZ cell viability assay (AID 1919872). Note: nearly all actives have a fitted effect of over 30% in size. In short, it runs like this:
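Viability readout: CellTiter-Glo luminescence following 5 min room-temperature incubation with reagent. Prior exposure: 48 h, 37C, humidified 5% CO2, 500 cells per well.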

Assay [10] in a line: Quantitative High-Throughput drug screen in 47 multiple myeloma cell lines against the NCATS MIPE library collection: OCIMY5_PLB cell viability assay (AID 1918988). Note: nearly all actives have a fitted effect of over 65% in size. In short, it runs like this: as §1
Assay [11] is described as follows: Quantitative High-Throughput drug screen in 47 multiple myeloma cell lines against the NCATS MIPE library collection: XG6_PLB cell viability assay (AID 1919865).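 For viability (% of control): 100% = DMSO-only wells and 0% = media-only wells.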 Note: nearly all actives have a fitted effect of over 40% in size. In short, it runs like this: as §1
Assay [12] can be described thus: Quantitative High-Throughput drug screen in 47 multiple myeloma cell lines against the NCATS MIPE library collection: VP6_DJ cell viability assay (AID 1919867). Note: nearly all actives have a fitted effect of over 40% in size. The procedure, abridged: as §1
The nature of assay [13]: Quantitative High-Throughput drug screen in 47 multiple myeloma cell lines against the NCATS MIPE library collection: KMS11_JCRBsus cell viability assay (AID 1919873).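 For viability (% of control): 100% = DMSO-only wells and 0% = media-only wells without cells.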 Note: nearly all actives have a fitted effect of over 50% in size. In short, it runs like this: as §1
A short description of assay [14]: Quantitative High-Throughput drug screen in 47 multiple myeloma cell lines against the NCATS MIPE library collection: KMS28BM_JCRB cell viability assay (AID 1919874). Note: nearly all actives have a fitted effect of over 35% in size. In short, it runs like this: as §1
Assay [15] in a line: Quantitative High-Throughput drug screen in 47 multiple myeloma cell lines against the NCATS MIPE library collection: RPMI8226_ATCC cell viability assay (AID 1919871). Note: nearly all actives have a fitted effect of over 30% in size. The procedure, abridged:
as §1

A short description of assay [16]: Quantitative High-Throughput drug screen in 47 multiple myeloma cell lines against the NCATS MIPE library collection: KMS28PE_JCRB cell viability assay (AID 1918983). Note: nearly all actives have a fitted effect of over 35% in size. The procedure, abridged:
as §1

A short description of assay [17]: Quantitative High-Throughput drug screen in 47 multiple myeloma cell lines against the NCATS MIPE library collection: XG1_PLB cell viability assay (AID 1919866). Note: nearly all actives have a fitted effect of over 35% in size. The procedure, abridged: as §1
Assay [18] in a line: Quantitative High-Throughput drug screen in 47 multiple myeloma cell lines against the NCATS MIPE library collection: PCM6_Riken cell viability assay (AID 1919870).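 For viability (% of control): 100% = DMSO-only wells and 0% = media-only wells.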 Note: nearly all actives have a fitted effect of over 30% in size. In short, it runs like this:
as §1

Data on 9 molecules can be found in PubChem BioAssay (NCATS).

Records with an inconclusive call do not appear. Unmarked numbers belong to inactive results. Activity calls are given as the source filed them. Calls come from the whole dose curve; as a rule, active = well fitted cell-killing curve with a large enough effect; inconclusive = small, poorly fitted or top-dose-only effect, or effect the other way; inactive = no such curve, though single readings can be large or run the other way.
Potency is the fitted concentration of half-maximal effect.

On to `CCC(=O)N1CCN(c2ccc(-n3c(=O)ccc4cnc5ccc(-c6cnc7ccccc7c6)cc5c43)cc2C(F)(F)F)CC1`, for which the Potency result in assay [1] was “inactive”. The Potency was 0.0059 µM (active) in assay [2]; 16.6 µM (active) in assay [3]; 0.0132 µM (active) in [4]; 0.0148 µM (active) in [5]; 0.0418 µM (active) in assay [6]; 0.0469 µM (active) in assay [7]. Also, the Potency in assay [8] is 0.0093 µM (active); in [9] it was 0.0264 µM (active).

As to `COc1cc([C@H]2Oc3cc([C@H]4Oc5cc(O)cc(O)c5C(=O)[C@H]4O)ccc3O[C@H]2CO)ccc1O`, in assay [1], the Potency entry is “inactive”. Moreover, the Potency was 20.9 µM (active) in [2]; 8.33 µM (active) in [3]; 10.5 µM (active) in assay [10]; 23.5 µM (active) in assay [5]; 14.8 µM (active) in [11]; 11.8 µM (active) in [12]. For the same molecule, the Potency in [13] is 7.43 µM (active); in assay [14], 10.5 µM (active).

As to `CN1CCN(c2ncc(-c3cc(Cl)cc(Cl)c3Cl)c(N)n2)CC1`, the Potency in [1] was 18.7 µM (active); in assay [3], 33.2 µM (active); in assay [6], 26.4 µM (active); in assay [11], 7.43 µM (active); in [8], 10.5 µM (active). The Potency entry in [2], in assay [10], in assay [4], in assay [7], in assay [15] and in assay [13] was “inactive” in each case. Also, the Potency result in [14] was “inactive”.

Turning to `N#Cc1ccc(Oc2ccc3c(c2)COB3O)cc1`, the Potency result in assay [16], in [6], in [15], in assay [9] and in assay [14] was “inactive” each time. In [5], the viability is 113%. Further, the Potency was 16.6 µM (active) in assay [11] and 20.9 µM (active) in assay [8].

On to `Cc1ccc2c(c1)C(=O)[C@]1(O)CCN(c3ccccc3)C1=N2`, for which the Potency result in assay [1], in assay [4], in assay [11], in assay [17], in [8] and in assay [18] was “inactive” in each case. In assay [9], the Potency result was “inactive”. The Potency in [2] was 1.48 µM (active); in [7], 4.69 µM (active); in assay [14] it was 10.5 µM (active).

Consider `CN1CCC[C@H]1CCO[C@](C)(c1ccccc1)c1ccc(Cl)cc1`, for which the Potency in assay [16] was 23.5 µM (active); in assay [10], 26.4 µM (active); in assay [4], 26.4 µM (active); in [11], 18.7 µM (active); in [17], 18.7 µM (active); in assay [7] it was 14.8 µM (active). The Potency in assay [14] is 5.26 µM (active). For the same molecule, the viability in assay [5] was 84.5%. The Potency entry in assay [9] is “inactive”.

Consider `O=C(NC[C@H](O)CO)c1ccncc1Nc1ccc(I)cc1F`, for which the Potency is 13.2 µM (active) in [1]; 1.18 µM (active) in assay [2]; 0.209 µM (active) in [3]; 18.7 µM (active) in assay [4]; 8.33 µM (active) in assay [5]; 20.9 µM (active) in assay [6]. For the same molecule, the Potency is 7.43 µM (active) in assay [11]; 14.8 µM (active) in assay [17]; 10.5 µM (active) in assay [12]; 5.26 µM (active) in assay [8]; 16.6 µM (active) in assay [18]; 0.833 µM (active) in assay [15]. In addition, the Potency in assay [13] was 2.64 µM (active).

For `C[C@H]1O[C@@H](n2cc(F)c(=O)[nH]c2=O)[C@H](O)[C@H]1O`, the Potency entry in assay [16], in [11], in [9] and in [14] was “inactive” in each case. Besides, the Potency in assay [4] is 11.8 µM (active); in assay [17] it was 8.33 µM (active); in assay [12], 0.59 µM (active); in assay [8] it was 1.87 µM (active); in assay [18] it was 8.33 µM (active); in assay [15], 9.35 µM (active). In assay [13], the Potency was 7.43 µM (active).

Consider `CO[C@H]1C=CO[C@@]2(C)Oc3c(C)c(O)c4c(O)c(c(C=NN5CCN(C)CC5)c(O)c4c3C2=O)NC(=O)C(C)=CC=C[C@H](C)[C@H](O)[C@@H](C)[C@@H](O)[C@@H](C)[C@H](OC(C)=O)[C@H]1C`, for which the Potency entry in assay [1], in [3], in [4], in [11], in assay [17] and in assay [7] was “inactive” throughout. The Potency entry in assay [8], in assay [18], in assay [15], in [9] and in [14] was “inactive” each time. Also, the Potency in [2] is 2.12 µM (active); in [10] it was 0.598 µM (active).
